D1 ag = activates the human D1 dopamine receptor. HEK293 T-REx D1 cells, calcium flux, agonist mode. activation, % at 2 µM. 360,000 tested, 1% active; further: 0% is about no effect
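Agonism was scored from calcium flux recorded over 180 s (1 read/s) after pintool compound addition, following a 10-cycle baseline. Cells were inducible force-coupled HEK293 TREx D1, plated overnight at 30 C and loaded with no-wash calcium dye.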
D1 potentiator = enhances dopamine response at the human D1 receptor. HEK293 TREx D1 cells, calcium flux, dopamine EC20 potentiation. P21728. 360,000 tested, 0.036% active. potentiation, % at 10 µM. AID 504651; in the data active means potentiation above about 30%; further: 0% is about no effect
TRHR ag = activates the human TRH receptor | P34981 | TRHR cells, calcium flux fluo-8, FDSS agonist mode | activation, % at 2 µM | 360,000 tested, 0.18% active; further: 0% is about no effect
Target sequence (P34981 whole entry, looked up): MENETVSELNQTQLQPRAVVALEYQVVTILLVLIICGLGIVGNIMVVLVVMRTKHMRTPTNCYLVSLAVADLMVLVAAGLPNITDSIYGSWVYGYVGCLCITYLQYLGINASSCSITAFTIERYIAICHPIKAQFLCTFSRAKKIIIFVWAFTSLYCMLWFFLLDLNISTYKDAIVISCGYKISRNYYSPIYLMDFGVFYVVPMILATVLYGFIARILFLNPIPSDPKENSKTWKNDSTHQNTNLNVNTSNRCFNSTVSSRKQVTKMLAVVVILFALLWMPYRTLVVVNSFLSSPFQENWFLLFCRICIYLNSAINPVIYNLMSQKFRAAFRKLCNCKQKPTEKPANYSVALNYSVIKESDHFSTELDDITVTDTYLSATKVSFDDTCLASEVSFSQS
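Steps: seed TRHR cells overnight; add fluo-8 no-wash Ca dye, RT 30 min–1.5 h; record 10 s baseline; pin-transfer compounds; monitor fluorescence 1 cycle/s for the agonist window. Calcium increases flag candidate agonists.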
Glioma ERSR ind = induces the endoplasmic reticulum stress response in human glioma cells; Potency, µM, for the others: at the top dose activation, usual class: activators; 420,000 tested, 0.02% active; U87-MG GRP78 promoter luciferase reporter, 16 h; active means well fitted activation curve with a large enough effect; further: potency means the concentration at half of the fitted maximal effect; series mostly up to about 76 µM; % of control where 0% means no effect; nearly all actives have a fitted effect of over 35% in size
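ERSR induction read as luciferase luminescence (Bright-Glo, 10 min at room temperature) in stably transfected human U87-MG glioma cells exposed to compounds for 16 h, using GRP78 as sensor.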
TRHR PAM = allosterically enhances the human TRH receptor; P34981; TRHR cells, fluo-8 calcium fluorescence, EC20 TRH enhancement; enhancement, % at 2 µM; 360,000 tested, 0.66% active; in the data active means enhancement above about 30%; further: 0% is about no effect
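TRHR-expressing cells loaded with fluo-8 calcium dye were read kinetically (ex 480/em 530) during compound addition, then stimulated with an EC20 of TRH (10 nM final). Enhancement of the Gq-mediated intracellular calcium response was scored.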
D1 antagonist = human D1 dopamine receptor antagonism | P21728 | HEK293 TREx D1 cells, calcium flux, dopamine EC80; active compounds read low | activity change, negative = inhibition, % at 10 µM | 360,000 tested, 3.2% active | AID 504652; in the data active means activity change below about -30%; further: on the % scale 0 is the no-effect control and ±100 the full control effect
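Tetracycline-induced HEK293 Trex D1 cells, force-coupled to calcium, dye-loaded; compounds added and read 180 s, then EC80 dopamine added and calcium flux tracked kinetically another 180 s.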
* marks the source's active call; other numbers are inactive results; nt = no result shown; ! = a repeat was not active. A selection: hits, their analogues and other compounds. The true share with any hit is near 4%. Unless noted, no stated cut-off is given here; in the data, active means activation above about 30%; inactive means the rest.

SMILES	D1 ag	D1 potentiator	TRHR ag	Glioma ERSR ind	TRHR PAM	D1 antagonist
NC(=O)c1ccc(NC(=O)COC(=O)CCC(=O)c2ccc(Cl)cc2)cc1	2	-7	0	-3%	1	-31*
Cc1ccc(S(=O)(=O)OCC2CN3C(CCC(C)C3c3ccc(Br)cc3)C(=O)O2)cc1 (configuration not stated)	nt	nt	nt	-2%	nt	nt
FC(F)(F)c1cnc(NNC(=S)Nc2ccccc2Cl)c(Cl)c1	26	-5	6	-11%	2	-33*
COc1ccc(C2Nc3ccccc3C(=O)N2c2cccc3ccccc23)cc1COc1c(C)cccc1C (configuration not stated)	nt	nt	nt	3%	nt	nt
O=C(c1ccc(OC2CCN(CCc3ccccc3)CC2)cc1)N1CCC[C@H]1CO	0	-5	1	-4%	5	-79*
Cc1oc(-c2ccccc2)nc1C(=O)OCC(=O)NC(C)c1ccccc1 (configuration not stated)	0	10	-1	-3%	8	-4
CC(C)(c1ccccc1)c1ccc(OCc2ccc(C(=O)O)o2)cc1	9	0	0	-7%	1	-12
CC(=O)c1ccc(Nc2c3c(nc4ccccc24)CCCC3)cc1	4	-11	0	0%	0	-42*
Cc1cc(=O)oc2cc(NS(=O)(=O)c3ccccc3)ccc12	1	2	0	2%	8	-95*
Cc1ccccc1-c1nc(CS(=O)(=O)CC(=O)N2CCCCC2)c(C)o1	8	-4	0	2%	33*	-1
O=C(CN(c1ccccc1)S(=O)(=O)c1ccccc1)NCCSc1nc2ccccc2s1	8	1	1	-5%	-6	-63*
COc1cccc(-c2csc3nc[nH]c(=O)c23)c1	3	-5	-1	1%	6	-34*
O=C(Nc1cccnc1)C1=NN(C2CCS(=O)(=O)C2)C(=O)CC1 (configuration not stated)	1	-6	0	-3%	39*	-23
Nc1ccc(/C=C/c2ccnc3ccccc23)cc1[N+](=O)[O-]	nt	nt	nt	-1%	nt	nt
CCC(=O)Nc1ccc(NC(=O)c2cc3ccccc3o2)cc1	9	-8	0	2%	-1	19
CCOc1ccc(/C=C2/Sc3ccc(C(=O)NCC4CCCO4)cc3N(C)C2=O)cc1OC (configuration not stated)	1	-9	-1	-2%	-1	-6
CC(C)(C)c1ccc(C(=O)CCC(=O)OCC(=O)NCCc2ccc(S(N)(=O)=O)cc2)cc1	5	-4	0	-10%	4	-34*
COc1cccc2c1C(=O)/C(=C/c1ccc(N(C)C)cc1)C2	nt	nt	nt	2%	nt	nt
C=C(C)c1cccc(C(C)(C)NC(=O)Nc2ccc(C)cn2)c1	30*	-3	2	-3%	-8	14
O=C(Nc1ccc(-c2nc3cc(Cl)ccc3c(=O)o2)cc1)c1ccco1	1	-9	0	-5%	8	-32*
CCCC(=O)N1c2nc(C(C)C)nn2C2(CCCCC2)[C@@H]2CCCC[C@@H]21	1	2	-1	-4%	4	27
COc1ccc(Nc2oc(COc3ccc(OC)cc3)nc2C#N)cc1	1	-13	0	-6%	-4	-34*
O=C(C[n+]1ccncc1)c1ccc2ccccc2c1	nt	nt	nt	-1%	nt	nt
CCC(=O)c1ccc(OCC(O)CN2CCN(S(=O)(=O)c3ccc(NC(C)=O)cc3)CC2)cc1 (configuration not stated)	-1	-6	1	-3%	-4	44
COc1cc(SC)ccc1C(=O)OCC(=O)NC(=O)NC(C)C	1	-7	0	1%	-27	-66*
SMILES	D1 ag	D1 potentiator	TRHR ag	Glioma ERSR ind	TRHR PAM	D1 antagonist
COc1cc2[nH]c(=O)n(CCC(=O)N3CCN(c4ccc(Cl)cc4)CC3)c(=O)c2cc1OC	2	0	0	-3%	3	-3
Cc1ccc(S(=O)(=O)N2CCN(C(=O)CSc3nnc(-c4ccco4)o3)CC2)cc1	0	-8	-1	-3%	6	-40*
Cc1sc2nc(SCc3nc(-c4ccccc4)no3)n(-c3ccccc3)c(=O)c2c1C	-1	-1	1	0%	0	0
O=C(NNC(=S)NC(=O)c1ccco1)c1ccc(F)cc1	10	1	6	0%	-4	4
O=C(Nc1ccncc1)Nc1ccc(Br)cc1Cl	4	-7	1	4%	-4	-34*
CC(C)c1ccc(NC(=O)c2cc3c(s2)-c2ccccc2SC3)cc1	1	-2	0	nt	-3	-5
Cc1cccc2c1-c1sc(C(=O)N3CCN(c4ccccc4)CC3)cc1CO2	4	-4	0	-1%	18	-32*
CC(=O)c1ccc(NC(=O)Nc2ccc(Br)cc2C)cc1	21	-11	0	0%	3	-35*
COc1ccccc1N1N=C(c2ccc([N+](=O)[O-])cc2)CC1c1ccccc1 (configuration not stated)	63*	-4	24	-2%	2	-6
CC(=O)c1cccc(NC(=O)CC2CCCC2)c1	1	-6	1	-1%	-1	56
COc1ccc(NC(=O)CN2C(=O)C(C)(C)c3ccccc32)cc1Cl	4	-1	0	1%	0	-50*
CC(OC(=O)c1ccccc1O)C(=O)Nc1ccc(Cl)cn1 (configuration not stated)	1	0	0	-10%	-4	-11
O=C(NC1CCCC1)C(c1ccncc1)N(CCCN1CCOCC1)C(=O)c1ccc(-c2ccccc2)[nH]1 (configuration not stated)	0	10	0	-4%	-4	4
Cc1cccc(CNC(=O)c2cnc3sc(N4CCOCC4)nn3c2=O)c1	1	-6	-1	-3%	30	16
O=C(C1CCC(=O)N1Cc1ccccc1Cl)N1CCN(c2ccc(F)cc2)CC1 (configuration not stated)	0	-6	0	-2%	0	-48*
COc1cc2[nH]c(C(=O)NCCc3ccccc3)cc2c(OC)c1OC	1	-5	0	3%	-4	-2
CCCc1cc(=O)[nH]c(-n2[nH]c3c(c2=O)CCCC3)n1	67*	1	0	2%	0	-6
O=C(CSc1nc2ccccc2c(=O)n1-c1ccccc1F)Nc1ccc2c(c1)CCC2	5	-3	1	0%	-9	5

Assay outcomes (PubChem BioAssay)
